Assay outcomes deposited in PubChem BioAssay by several laboratories.
Mtb FBA inh – Mtb FBA enzyme inhibitors, primary screen, biochemical, fluorescence, strain H37Rv; purified M. tuberculosis FBA, fluorescence read-out; inhibition, % at 1 µM; 2.3% of 360,000 active; AID 588726, 2011; in the data active means inhibition above about 27%;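 further: 0% = vehicle and 100% = reference inhibitor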
Target sequence (P9WQA3 whole entry, looked up): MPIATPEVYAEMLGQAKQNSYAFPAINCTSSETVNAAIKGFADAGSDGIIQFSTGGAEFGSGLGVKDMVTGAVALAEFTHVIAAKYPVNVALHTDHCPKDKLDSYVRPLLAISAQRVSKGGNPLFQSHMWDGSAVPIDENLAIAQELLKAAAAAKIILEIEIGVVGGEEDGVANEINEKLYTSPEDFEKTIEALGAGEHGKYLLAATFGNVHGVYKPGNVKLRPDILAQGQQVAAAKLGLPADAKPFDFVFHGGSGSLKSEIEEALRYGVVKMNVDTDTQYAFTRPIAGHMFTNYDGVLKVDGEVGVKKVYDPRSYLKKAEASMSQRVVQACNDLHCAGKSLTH
BoNT A protease – BoNT/A light chain protease inhibitors, primary screen, biochemical, flow cytometry, MLPCN library; Botulinum neurotoxin type A light chain protease (Clostridium botulinum A str. ATCC 3502); multiplex microsphere protease substrate cleavage; inhibition, % at 10 µM; 0.17% of 360,000 active; further: plate controls were buffer without enzyme for full effect and enzyme alone for no effect
Anthrax LF inh2 – Bacillus anthracis LF protease inhibitors, primary screen, biochemical, multiplex microsphere, MLPCN library | inhibition, % at 10 µM | multiplex microsphere protease cleavage assay | Lethal factor (Bacillus anthracis), P15917 | 0.12% of 360,000 active; further: plate controls were buffer without enzyme for full effect and enzyme alone for no effect
GDH-TPI counter – GDH-TPI coupling enzyme inhibitors, primary screen, artefact control for M. tuberculosis FBA inhibitor project, biochemical, absorbance, full deck. GDH-TPI coupled enzyme counterscreen, NADH absorbance. inhibition, % at 4.8 µM. 1.2% of 360,000 active; in the data active means inhibition above about 30%;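 further: 0% = DMSO wells and 100% = wells lacking the enzyme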
Autofluor counter – flagged as autofluorescent in microsphere protease counterscreen. compound autofluorescence counterscreen, microsphere flow cytometry; hits give high values. fluorescence intensity (test concentration not listed). 3.1% of 360,000 active; in the data active means fluorescence intensity above about 16000; inconclusive means no clear call, values can overlap the other calls
BoNT-F LC inh – BoNT/F light chain protease inhibitors, primary screen, biochemical, flow cytometry, MLPCN library | Multiplex microsphere protease cleavage assay | inhibition, % at 10 µM | 0.22% of 360,000 active | AID 588497, 2011; in the data active means inhibition above about 35%, passing the limit was not always enough; inconclusive means no clear call, values can overlap the other calls; further: plate controls were buffer without enzyme for full effect and enzyme alone for no effect
* = called active by the depositor; ? = inconclusive; . = no result given. Compounds with a hit are over-represented: about 6.6% of the library has one in this group of screens. Unless noted, no stated cut-off is given here; in the data, active means inhibition above about 30%; inconclusive means no clear call, values can overlap the other calls; inactive means below that.

SMILES	Mtb FBA inh	BoNT A protease	Anthrax LF inh2	GDH-TPI counter	Autofluor counter	BoNT-F LC inh
Cc1ccc2c(c1)CCCN2C(=O)c1ccoc1C	2	1	-2	10	21940*	1
CC(C)(C)NC(=O)CSc1nnc(Cc2ccc3c(c2)OCO3)n1C1CCCCC1	-3	-2	-5	-8	20511*	-5
COCCn1c(=S)[nH]c2cc(C(=O)NC3CCCCCC3)ccc2c1=O	-1	0	2	5	3556	1
COCCNC(=O)c1ccc2c3n(nc2c1)-c1ccc(C)cc1CO3	49*	0	-1	27	3817	4
CC1(C)Cc2c(sc(/N=C/N3CCCCC3)c2C#N)C(C)(C)N1	-6	1	0	31*	10317	-6
O=C(CCSc1ccccc1)Nc1nccs1	2	?	0	1	16866*	-2
CCOc1ccc(/C=C2/SC(=S)N(C(C(=O)O)c3ccccc3)C2=O)cc1OCC (stereo unspecified)	0	0	-3	0	4506	-4
Cc1nnn(C23CC4CC(CC(CC(=O)Nc5ccc(C)c(C)c5)(C4)C2)C3)n1	2	0	-1	6	8977	-2
COc1ccc(OC)c2c1C(=O)C(Cl)=C(Cl)C2=O	-2	.	.	3	.	.
CCC(=O)NC(=S)Nc1ccc(-c2nc3ccc(C)cc3s2)cc1	-1	0	-2	-7	2197	0
COC(=O)c1ccc(Oc2nc(Nc3ccc(C)c(C)c3)nc(N(C)C)n2)cc1	2	-3	-4	14	24525*	-7
CS(=O)(=O)N(CC(=O)N1CCN(c2ccc(F)cc2)CC1)c1ccc(F)c(Cl)c1	-1	?	-4	6	24225*	-4
COc1ccc(/C=C/C(=O)NC(=S)NNC(=O)c2cc(OC)c(OC)c(OC)c2)cc1OC	0	.	.	51*	.	.
Cc1ccc(S(=O)(=O)Nc2nc3ccccc3nc2NCC2CCCO2)cc1C (stereo unspecified)	19	0	1	33*	4530	-4
O=C(C/C=N/OCc1c(Cl)cccc1Cl)c1ccccc1	1	-4	-5	-11	23991*	-7
COc1cccc(/C(O)=C2/C(=O)C(=O)N(CCN3CCOCC3)C2c2cccnc2)c1 (stereo unspecified)	-3	1	0	11	4285	-3
Fc1ccc2c(c1)C(c1ccc(N3CCOCC3)cc1)=NNC(c1cccs1)=N2	-3	?	-2	17	19055*	3
O=C(Nc1sc2c(c1C(=O)NC1CC1)CCCCCC2)c1ccco1	2	0	-1	18	8124	0
O=[N+]([O-])c1cccc(-c2ccc(C(=S)N3CCOCC3)o2)c1	-5	2	2	41*	2744	2
CNc1ccc(/C=C(\CCC(=O)O)c2nc3ccccc3s2)cc1[N+](=O)[O-]	-8	0	1	35*	2667	-2
NNc1nc(-c2ccccc2)c2cc(Cl)ccc2n1	0	0	-16	15	6126	4
CC(=O)NCCn1c(SCC(=O)c2ccccc2)nc2ccccc2c1=O	0	-2	0	33*	23027*	-5
Cc1ccc2[nH]c(=O)c(CN(C(=O)c3cccs3)c3ccccc3)cc2c1	-3	1	1	9	10006	10
CC(C)C[C@H](NC(=O)Nc1ccc(Oc2ccccc2)cc1)C(=O)O	0	-1	-1	-3	7894	-5
NNC(=O)CNC(=O)Nc1n[nH]c(=S)s1	1	-1	-8	.	5832	-19
SMILES	Mtb FBA inh	BoNT A protease	Anthrax LF inh2	GDH-TPI counter	Autofluor counter	BoNT-F LC inh
O=C1CCCCC1(O)Cc1ccc2c(c1)OCO2 (stereo unspecified)	-3	0	7	-4	4075	4
Nn1c(COc2ccccc2)nnc1SC(F)F	0	0	-3	1	23749*	-2
CN(C)S(=O)(=O)c1cccc(NC(=O)COC(=O)CNC(=O)c2ccccc2F)c1	-1	-1	-6	14	5003	-8
CCOC(=O)Cn1nc(C)n(-c2ccccc2)c1=O	0	0	1	10	22724*	2
CCOc1cc(CNCC2CCCN2CC)cc(Cl)c1OC (stereo unspecified)	1	0	2	-6	3198	2
O=C(NCc1nc2ccccc2[nH]1)c1ccco1	0	0	3	-10	3000	-7
CC(C)CC(=O)OC(C)(C)[C@@H]1Cc2c(ccc3ccc(=O)oc23)O1	182*	0	-2	7	3559	-3
Cn1c(O)c(C=Nc2ccc(Cl)cc2)c(=O)n(C)c1=O	-3	2	5	9	2807	?
C=CCOc1c2ccc(C(=O)NCc3ccc(C)cc3)cc2nn1C	13	0	-4	-10	3860	-1
COc1ccc(/C=C(\C#N)C(=O)OCC(=O)NCc2ccco2)cc1	1	0	-2	22	4017	0
CCOC(=O)c1c(NC(=O)CSc2nnc(-c3ccccc3)o2)sc(C(C)=O)c1C	0	1	-5	22	3371	-13
C=C(C)c1cccc(C(C)(C)NC(=O)N2CCN(CC)CC2)c1	2	0	-3	-9	3833	3
O=C(COc1ccc([N+](=O)[O-])cc1)N/N=C/c1cc([N+](=O)[O-])ccc1N1CCOCC1	-3	0	-1	48*	8643	-1
CC(C)NC(=O)c1nc2ccccc2s1	2	5	-7	4	19111*	4
O=C(CCNC(=O)c1ccco1)Nc1cccc(C(F)(F)F)c1	-2	-1	-1	-16	5368	-6
O=C(CS(=O)CC(=O)Nc1cccnc1)Nc1ccc(F)cc1 (stereo unspecified)	0	0	-2	-2	5786	-3
CCOC(=O)C1=CC[C@@H](c2ccccc2)N(S(=O)(=O)c2ccc(C)cc2)[C@H]1C=C(C)C	-6	0	-8	.	6013	6
CC1(C)CC2CC(C)(CN2C(=O)COC(=O)c2ccccc2C(F)(F)F)C1 (stereo unspecified)	-2	0	2	-4	3539	2
CCOc1ccc(/C=N/NC(=O)c2nnn(-c3nonc3N)c2-c2ccc(OCC)cc2)cc1	1	-1	-4	14	2055	-11
CCCC1CCC(C2=N/C(=C\c3ccc(OC)c(OC)c3)C(=O)O2)CC1 (stereo unspecified)	-1	0	-1	5	22779*	-2
